Shown are actives, neighbours in structure and some others; about 4% of the full set was active somewhere.
TRPM1 prom inh: inhibitors of MITF-dependent TRPM1 promoter reporter, primary screen, cell-based, SK-MEL-5, single point, luciferase; inhibition, % at 12.5 µM; 330,000 compounds, 0.83% hits; SK-MEL-5 TRPM1 promoter luciferase, 24 h;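 active means mean inhibition across replicates of 60% or more, whatever share of single replicates reaches that level; inconclusive means some that reach 60%, reason not given; inactive means mean inhibition across replicates below 60%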
Wnt bcat act: Wnt/beta-catenin pathway activators, primary screen, cell-based, plate reader, single point; 300,000 compounds, 1.2% hits; activation, % at 9.35 µM; Wnt/beta-catenin reporter cell assay, activator; in the data active means activation above about 30%, passing the limit was not always enough; inconclusive means no clear call, values can overlap the other calls
esBAF inh: Bmi1 luciferase reporter increase in mESCs, primary screen, esBAF inhibitor project, mouse ES cells, Bmi1 luciferase knock-in, single point; reporter increase, % at 12.5 µM; 350,000 compounds, 2% hits; AID 602393, 2012; 24 h; 100% = twice the neutral-well signal; in the data active means activation above about 40%; inconclusive means no clear call, values can overlap the other calls;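 further: a rise in the Bmi1 reporter signal indicates esBAF inhibition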
MITF TRPM1 HTS: activators of MITF-driven TRPM1 promoter reporter, primary screen, cell-based, SK-MEL-5, luciferase, single point; SK-MEL-5 TRPM1-promoter luciferase, 24 h; % of positive control, neutral wells = 0; activation, % at 12.5 µM; 300,000 compounds, 0.75% hits; AID 588334, 2011;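 active means mean activation of at least 80% with every replicate also reaching 80%; inconclusive means mean reaches 80% but some replicate falls short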
PAX8 reporter: inhibitors of PAX8-driven TPO luciferase reporter, primary screen, RMG-I cells, single concentration. AID 652154, 2013. SteadyGlo, 24 h. inhibition, % at 12.6 µM. 360,000 compounds, 1.2% hits;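 active means mean replicate inhibition at least 60% with every replicate also reaching 60%; inconclusive means only one of the two criteria is met; inactive means mean below 60% and not all replicates reaching 60%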;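 further: luciferase light reporting Pax8 driven TPO promoter activity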
EWS-Fli block: EWS/Fli-driven NR0B1 reporter inhibitors, primary screen, A673 cells, NR0B1 luciferase, luminescence, MLPCN library | viability-normalised | inhibition, % at 12.6 µM | 350,000 compounds, 0.67% hits | AID 651661, 2012;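 active means mean inhibition of at least 50% after viability correction, with every replicate also passing that limit; inconclusive means mean reaches 50% but only one of two replicates passes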;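 further: firefly luciferase signal divided by Alamar Blue viability fluorescence both relative to DMSO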
Each line names hits and unclear results; the compound was inactive in the other large screens.

C[C@@H]1CN([C@@H](C)CO)C(=O)c2cc(NC(=O)Nc3ccc(F)cc3)ccc2O[C@@H]1CN(C)S(=O)(=O)c1cn(C)cn1	none (no result: TRPM1 prom inh, Wnt bcat act, MITF TRPM1 HTS)
O=C(CCSc1ccc(Cl)cc1)N1CCN(c2ccc(O)cc2)CC1	none (no result: esBAF inh)
CC(C)CCNC(=O)C1CC(c2cccc(F)c2)=NO1 (centres undefined)	none
CC(O)CNCc1ccccc1C(F)(F)F (centres undefined)	Wnt bcat act 41
CN(C)CC#Cc1ccc([C@@H]2[C@@H](CO)N3CCCCN(C(=O)C4CCCC4)C[C@@H]23)cc1	none (no result: TRPM1 prom inh, Wnt bcat act, esBAF inh, MITF TRPM1 HTS)
COc1ccc(C(=O)O/N=C(/c2cccs2)C(C)(C)C)cc1	none
COc1cccc2c1C(=O)c1c(O)c3c(c(O)c1C2=O)CC(O)(C(=O)CO)CC3OC1CC(N(C)C)C(O)C(C)O1 (centres undefined)	TRPM1 prom inh 69, PAX8 reporter 112, EWS-Fli block 64 (no result: esBAF inh, MITF TRPM1 HTS)
CCCN1[C@H](C(=O)Nc2nccs2)[C@@H](CO)[C@@H]2Cn3c(ccc(-c4ccccc4OC)c3=O)[C@@H]21	none (no result: TRPM1 prom inh, Wnt bcat act, MITF TRPM1 HTS)
CCNc1nc(N)nc(Oc2ccc(C(=O)OC)cc2)n1	esBAF inh inconclusive, MITF TRPM1 HTS 87 (no result: PAX8 reporter, EWS-Fli block)
CCCCCc1cc(=O)oc2c(C(CCN3CCCCC3)c3cc(OC)c(OC)c(OC)c3)c(OC)cc(OC)c12 (centres undefined)	TRPM1 prom inh 89, PAX8 reporter 79, EWS-Fli block inconclusive
Nc1c(-c2ccc(Cl)cc2)cnn1-c1cccc(C(F)(F)F)c1	esBAF inh 68 (no result: PAX8 reporter, EWS-Fli block)
Cc1ccc(NC(=O)c2ccc(CSc3nnnn3C)cc2)cc1	MITF TRPM1 HTS 97 (no result: Wnt bcat act, PAX8 reporter, EWS-Fli block)
Cc1cccc(-c2ccc([C@H]3[C@H](CO)N4CCCCN(S(=O)(=O)c5ccccc5C)C[C@@H]34)cc2)c1	PAX8 reporter 86 (no result: TRPM1 prom inh, Wnt bcat act, esBAF inh, MITF TRPM1 HTS)
CCN(CC)c1ccc(/C=N/NC(=O)Nc2ccccc2)cc1	Wnt bcat act 43 (no result: esBAF inh)
Cc1ccc2nc(-c3ccc4c(c3)OCCO4)cn2c1	TRPM1 prom inh 84, PAX8 reporter 87 (no result: esBAF inh, MITF TRPM1 HTS)
Clc1ccccc1-c1nnc(-c2cccs2)o1	esBAF inh 46
CSc1ccccc1-c1nnc(-c2ccc(C)cc2)o1	none (no result: Wnt bcat act, esBAF inh, PAX8 reporter, EWS-Fli block)
Cc1[nH]nc(N=CC2=C(O)CC(C)(C)CC2=O)c1-c1ccccc1	esBAF inh 45
COCC(=O)N(C)C[C@@H]1Oc2ncc(-c3ccccc3F)cc2C(=O)N([C@H](C)CO)C[C@H]1C	none (no result: TRPM1 prom inh, Wnt bcat act, MITF TRPM1 HTS)
Cc1ccc(NC(=O)c2ccc(CSc3ccccn3)cc2)c(O)c1	none (no result: esBAF inh, MITF TRPM1 HTS)
C[C@@H]1CN([C@@H](C)CO)C(=O)Cc2cc(NC(=O)C3CCCCC3)ccc2O[C@H]1CN(C)Cc1ccc(Cl)c(Cl)c1	PAX8 reporter 95 (no result: TRPM1 prom inh, Wnt bcat act, MITF TRPM1 HTS)
COc1ccc(C(=O)/C=C/Sc2nc3ccccc3o2)cc1	EWS-Fli block 55 (no result: esBAF inh, MITF TRPM1 HTS)
COC(=O)c1ccc2c(C)c(C3(O)CCCCC3)[nH]c2c1	esBAF inh 66.2
CO[C@H]1CN(C)C(=O)c2ccc(NS(=O)(=O)c3ccccc3)cc2OC[C@@H](C)NC[C@H]1C	none (no result: TRPM1 prom inh, Wnt bcat act, MITF TRPM1 HTS, PAX8 reporter)
NC(=O)C(C(=O)/C=C/c1ccc(Cl)cc1)=C1SCCS1	PAX8 reporter 89
O=C(C1CCOCC1)N1CC(=O)N2[C@H](CO)[C@H](c3ccc(C#CC4CCCC4)cc3)[C@H]2C1	none (no result: TRPM1 prom inh, Wnt bcat act, esBAF inh, MITF TRPM1 HTS, PAX8 reporter)
Cc1cc(Cl)c2oc(C(=O)N3CCN(c4cccc(C)n4)CC3)c(C)c2c1	esBAF inh 74 (no result: MITF TRPM1 HTS)
O=c1oc(-c2ccccc2)cc(Cl)c1Cl	EWS-Fli block 59
COC(=O)C[C@@H]1C[C@@H]2c3cc(NS(=O)(=O)c4ccc(OC)cc4)ccc3O[C@@H]2[C@@H](CO)O1	none (no result: TRPM1 prom inh, Wnt bcat act, MITF TRPM1 HTS)
Cc1c(C(=O)OCC(=O)NCC2CCCO2)cccc1[N+](=O)[O-] (centres undefined)	Wnt bcat act 37
C[C@H]1CN([C@@H](C)CO)C(=O)Cc2cc(NC(=O)Nc3ccc(F)cc3)ccc2O[C@H]1CN(C)Cc1ccc(C(F)(F)F)cc1	none (no result: TRPM1 prom inh, Wnt bcat act, MITF TRPM1 HTS, PAX8 reporter)
CCOC(=O)c1ccccc1NC1c2ccccc2C(=O)N1c1cc(C)ccn1 (centres undefined)	none (no result: TRPM1 prom inh, MITF TRPM1 HTS)
